# Article PMC4552634, “A New Set of Chemical Starting Points with Plasmodium falciparum Transmission-Blocking Potential for Antimalarial Drug Discovery” (PLoS ONE, 2015)
# Out of some 13,000 compounds screened, about 3,200 (25%) showed an effect of 50% or more. The list shows a part of the results.
# Tested on: P. falciparum stage V gametocytes
# Parameters: BacTiter-Glo ATP luminescence viability of purified stage V gametocytes in 384-well plates, per cent inhibition versus DMSO
# Conditions: 48 h, 5 µM; inhibitor
structure (smiles),measurement,value
COc1cccc2cc(C(=O)N[C@@H](CC(C)C)C(=O)N[C@H](C=NNC(=O)OC(C)(C)C)Cc3ccccc3)oc12 [TCMDC-136073],% Inhibition,-20.59%
CCn1c(/C=C/c2cc(Br)ccc2O)nc2ccccc2c1=O [TCMDC-124092],% Inhibition,7.095%
CCCCCC(C)NC[C@@H](O)[C@H](Cc1ccccc1)NC(=O)c1cc(NCC)cc(N2CCCCS2(=O)=O)c1 (stereo partly drawn) [TCMDC-135293],% Inhibition,40.73%
Cc1ccc(CN2CCCN(Cc3ccc(C(=O)Nc4ccc(Cl)cc4)cc3)CC2)s1 [TCMDC-136414],% Inhibition,86.68%
CCCCCCC(C)c1cc(O)c2c(c1)OC(=O)CC2(CC)c1ccccn1 (stereo not drawn) [TCMDC-131681],% Inhibition,-3.085%
O=C(Nc1ccc(N2CCN(Cc3c[nH]c4cc(F)ccc34)CC2)cc1)c1ccccc1-c1ccc(C(F)(F)F)cc1 [TCMDC-138521],% Inhibition,1.427%
COc1ccc(-c2cnc3ccc(NCc4ccc(F)cc4)nn23)cc1OC [TCMDC-136675],% Inhibition,53.19%
CCN(CCCN1CCCCC1)c1cc(C)nc(Nc2cccc3c2CCCC3)n1 [TCMDC-132431],% Inhibition,65.25%
O=S(=O)(c1cccc(Cl)c1F)N(CCC(O)(C(F)(F)F)C(F)(F)F)Cc1cccc(O)c1 [TCMDC-133479],% Inhibition,57.98%
Cc1cccc2nc(-c3cccc(-c4ccc(NC(=O)NC5CC5c5ccccc5)cc4)c3)[nH]c12 (stereo not drawn) [TCMDC-133252],% Inhibition,-20.42%
O=C(Nc1ccc(Cl)cc1C(=O)Nc1cccc(F)c1)c1ccc([N+](=O)[O-])cc1 [TCMDC-123788],% Inhibition,-68.85%
CC(C)(CNCc1ccc(C(F)(F)F)cc1)c1nc(-c2ccc(Cl)c(O)c2)c(-c2ccnc(N)n2)[nH]1 [TCMDC-141162],% Inhibition,38.42%
CC(C)c1ccc(CN2CCC(NC(=O)c3ccc(-c4cccc(F)c4)s3)CC2)cc1 [TCMDC-134346],% Inhibition,-27.58%
c1cncc(CN2CCCN(c3ccc4c(c3)CCN(Cc3ccc(-c5ncc[nH]5)cc3)CC4)CC2)c1 [TCMDC-136551],% Inhibition,-8.506%
CCCCc1cc(NCc2ccncc2)nc(Nc2cccc(OC)c2)n1 [TCMDC-133999],% Inhibition,-9.372%
NC1CCN(c2nc(NCCc3ccc(O)cc3)nc(NCc3ccccc3-c3ccc(C(F)(F)F)cc3)n2)CC1 [TCMDC-133442],% Inhibition,32.82%
Cc1ccc(Nc2ccnc3cc(-c4nccs4)ccc23)cc1C(O)c1ccccc1 (stereo not drawn) [TCMDC-138338],% Inhibition,-2.553%
O=C(Nc1ccc(CN2CCCCC2)cc1)c1ccc(COc2ccc([N+](=O)[O-])cc2)o1 [TCMDC-123727],% Inhibition,-23.78%
Cc1cc(NCC(c2ccccc2)c2ccccc2)nc(NCc2ccc(C(F)(F)F)cc2)n1 [TCMDC-138302],% Inhibition,69.12%
N=C(N)c1cc(Br)cc(NC(=O)Nc2cc(Br)cc(C(=N)N)c2)c1 [TCMDC-124180],% Inhibition,-21.96%
CC(CNC(=N)c1cccc(C(=N)NCC(C)Oc2cccc(C3CCCCC3)c2)n1)Oc1cccc(C2CCCCC2)c1.Cl (stereo not drawn) [TCMDC-137455],% Inhibition,116.2%
N#Cc1ccc(Cn2ccc3c4c(N)nc(N)nc4ccc32)cc1 [TCMDC-137820],% Inhibition,103.8%
O=[N+]([O-])c1cccc(NC(=S)N2CCCN(Cc3ccc(C(F)(F)F)cc3)CC2)c1 [TCMDC-141016],% Inhibition,26.08%
Cc1c(C(=O)NCc2ccncc2)sc2nc(-c3cccc([N+](=O)[O-])c3)cn12 [TCMDC-124992],% Inhibition,-38.46%
CC(=O)Nc1ccc(CN2CCC(N(C)c3cc(NC(=O)c4cccc(F)c4)ccn3)CC2)cc1 [TCMDC-134981],% Inhibition,-20.16%
Cc1[nH]c(C)c(-c2ccc(-c3cccc(Cl)c3)nc2)c(=O)c1Cl [TCMDC-136300],% Inhibition,76.37%
CC1(C)N=C(N)N=C(N)N1c1ccc(Oc2ccccc2)cc1 [TCMDC-137712],% Inhibition,1.861%
Cc1nc(N)nc(N)c1-c1cccc(Cl)c1 [TCMDC-137375],% Inhibition,13.21%
CCN(CC)CCCN(CCCN(CC)CC)c1cc(C)nc(Nc2ccc(Cl)cc2)n1 [TCMDC-137489],% Inhibition,39.75%
O=C(Nc1ccsc1)Nc1cccc(-c2cccc(-c3nc4ccc(F)cc4[nH]3)c2)c1 [TCMDC-133216],% Inhibition,-18.7%
O=C(NC1CCC(CN2CCC(c3c[nH]c4ccccc34)CC2)CC1)c1csc(-c2cccc(Cl)c2Cl)n1 (stereo not drawn) [TCMDC-140351],% Inhibition,-28.23%
O=C(NC1CCN(Cc2ccccc2)CC1)c1cccc(-c2cc3cc(Cl)c(Cl)cc3[nH]2)c1 [TCMDC-141290],% Inhibition,-1.614%
Nn1c(=O)oc2ccc(Cl)cc2c1=O [TCMDC-125519],% Inhibition,8.283%
